# Reference: PubChem BioAssay AID896 (National Center for Advancing Translational Sciences (NCATS), 2007)
# This is one part of the list. Records with an inconclusive call do not appear. Values without a mark were called inactive. Calls follow the shape of the dose curve; as a rule, active = well fitted inhibition curve with a large enough effect in the main read-out, with a control signal flat; inconclusive = small, poorly fitted or top-dose-only effect, or a change in a side signal; inactive = no such curve, though single readings can be large or run the other way.
# Molecular target: Caspase-1 (Homo sapiens) (UniProt P29466)
# Experiment: Confirmation Concentration-Response Assay for Allosteric/Competitive Inhibitors of Caspase-1
# Conditions: purified caspase-1, fluorogenic substrate cleavage; series mostly up to 57.5 µM; activity change, negative = inhibition: at the top concentration
# Excerpt: NIH Molecular Libraries Screening Centers Network [MLSCN]
# NIH Chemical Genomics Center [NCGC]
# PI Name: Dr. James Wells,
# Dr. Enrique Perez-Paya, Dr.Janice Williams, Dr. Dennis Wolan, a person
# The caspases (Cysteine Aspartyl Protease) comprise a related family of 14 dimeric proteases that are critical mediators of apoptosis (programmed cell death) and inflammation. The caspases represent an important class of drug targets for stroke, ischemia, cancer and inflammatory diseases. […] One goal of this project was to identify compounds that act as allosteric inhibitors via stabilizing the procaspase form of the enzyme. […]
# The biochemical assay was configured using purified caspase 1 at a high enzyme concentration to promote formation of the homodimers and thus facilitate the identification of allosteric inhibitors. […] After initiation of the assay with substrate the plates were rapidly read using an automated robotic system (Kalypsys, Inc.) to maintain consistent timing. […] Product formation was also measured after 1 hour. […]
# Caspase 1 was prepared in buffer (50 mM HEPES pH 7.5, 50 mM KCl, 200 mM NaCl, 10 mM DTT, 0.1% CHAPS) at a concentration of 66.6 nM and 3 uL was dispensed to all wells using black solid Kalypsys 1536-well plates. […] The plates were then exposed using 405 nm excitation/520 nm emission filters for 4 sec and read at 20 sec intervals for 3 min. […]
row,SMILES,"activity change, negative = inhibition [%]"
1,Cc1nc2c(C(=O)NCc3ccc4c(c3)OCO4)c[nH]n2c(=O)c1Cc1ccccc1F,-18.4
